# Test results from publication PMC5540273 (PLoS ONE, 2017).
# Assays:
# Details in all cases: concentration: 1 μM, replicates: in singlicate; n = 1
# CDK8 = tested on: CDK8
# CDK9 = tested on: CDK9
# CDKL1 = tested on: CDKL1
# CDKL2 = tested on: CDKL2
# CDKL3 = tested on: CDKL3
# CDKL5 = tested on: CDKL5
# CHEK1 = tested on: CHEK1
# CHEK2 = tested on: CHEK2
# CIT = tested on: CIT
# CLK1 = tested on: CLK1
# CLK2 = tested on: CLK2
# CLK3 = tested on: CLK3
# CLK4 = tested on: CLK4
# CSF1R-autoinhibited = tested on: CSF1R-autoinhibited
# CSF1R = tested on: CSF1R
# CSK = tested on: CSK
# CSNK1A1L = tested on: CSNK1A1L
# CSNK1A1 = tested on: CSNK1A1
# CSNK1D = tested on: CSNK1D
# CSNK1E = tested on: CSNK1E
# 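Note: KINOMEscan kinase panel screen.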
SMILES,%Inh (CDK8) [%],%Inh (CDK9) [%],%Inh (CDKL1) [%],%Inh (CDKL2) [%],%Inh (CDKL3) [%],%Inh (CDKL5) [%],%Inh (CHEK1) [%],%Inh (CHEK2) [%],%Inh (CIT) [%],%Inh (CLK1) [%],%Inh (CLK2) [%],%Inh (CLK3) [%],%Inh (CLK4) [%],%Inh (CSF1R-autoinhibited) [%],%Inh (CSF1R) [%],%Inh (CSK) [%],%Inh (CSNK1A1L) [%],%Inh (CSNK1A1) [%],%Inh (CSNK1D) [%],%Inh (CSNK1E) [%]
NCCCC(NC(=O)c1cc(Br)c(-c2ccnc3[nH]ccc23)s1)c1ccccc1.O=C(O)C(F)(F)F.O=C(O)C(F)(F)F (stereo not drawn) [GSK1287544],27,4,0,40,0,0,0,0,90,51,61,33,45,0,2,0,59,90,82,84
O=C(Nc1cccc(-c2nn3ccccc3c2-c2ccnc(Nc3cccc(F)c3)n2)c1)c1c(F)ccc(F)c1Cl [GSK357952],6,0,15,25,0,0,15,0,7,24,0,0,11,0,93.3,20,7,2,0,40
Cc1ccc(C)c(NC(=O)NC2CCN(c3ccnc(Nc4ccc(F)cc4)n3)C2)c1 (stereo not drawn) [GSK1379720],21,0,1,35,0,0,0,0,0,23,0,0,0,25,0,0,0,0,6,11
Cl.Cl.NCC(NC(=O)c1cc(-c2ccccc2)c(-c2ccnc3[nH]ccc23)s1)c1ccccc1 (stereo not drawn) [GSK1321561],30,0,8,24,58,0,0,0,99.9,33,0,49,19,0,0,0,97.1,95.7,98,99.9
COc1ccc(-c2coc3ccc(-c4nnc(SCc5ccc(OC)c(C(F)(F)F)c5)o4)cc23)cc1,20,1,11,0,0,1,0,18,0,26,1,0,18,7,0,16,0,0,0,0
Cn1cc(-c2ccc3c(c2)CCN3C(=O)Cc2cccc(Cl)c2)c2c(N)ncnc21 [GSK2606590],100,0,0,42,0,4,3,0,26,30,0,13,14,5,97.6,6,13,20,16,63
C[C@@H](Oc1cc(-n2cnc3cc(-c4ccnc(NCCS(C)(=O)=O)c4)ccc32)sc1C(N)=O)c1ccccc1Cl [GSK907232],0,11,4,12,0,0,0,0,36,67,4,32,47,1,38,0,22,0,0,17
c1ccc(Oc2ccc(Nc3ccnc4cc(-c5ccc(CNCCN6CCOCC6)o5)ccc34)cc2)nc1 [GW567145],55,0,2,9,0,0,0,90.6,7,17,0,0,0,40,68,77,0,0,0,0
CCS(=O)(=O)c1ccc(OC)c(Nc2nccc(-c3c(-c4cccc(NC(=O)c5c(F)cccc5F)c4)nn4ncccc34)n2)c1 [GSK326180],16,0,6,15,0,0,10,0,8,40,0,9,21,0,24,17,0,0,7,35
